Assay outcomes (PubChem)
Only a selection was taken, and hits are over-represented in it overall.
Cruzain Triton: blocks cruzain activity in presence of Triton detergent; Potency, µM, for inactives: max response, negative = inhibition, usual class: inhibitors; P25779; AID 1478; purified cruzain, Z-FR-AMC fluorescence, 0.01% Triton; hit rate 0.43% among 200,000;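 note: plate controls were neutral wells for no effect and buffer without enzyme for full effect; nearly all actives have a fitted effect of over 40% in size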
Target sequence (P25779 123-467 limits assumed): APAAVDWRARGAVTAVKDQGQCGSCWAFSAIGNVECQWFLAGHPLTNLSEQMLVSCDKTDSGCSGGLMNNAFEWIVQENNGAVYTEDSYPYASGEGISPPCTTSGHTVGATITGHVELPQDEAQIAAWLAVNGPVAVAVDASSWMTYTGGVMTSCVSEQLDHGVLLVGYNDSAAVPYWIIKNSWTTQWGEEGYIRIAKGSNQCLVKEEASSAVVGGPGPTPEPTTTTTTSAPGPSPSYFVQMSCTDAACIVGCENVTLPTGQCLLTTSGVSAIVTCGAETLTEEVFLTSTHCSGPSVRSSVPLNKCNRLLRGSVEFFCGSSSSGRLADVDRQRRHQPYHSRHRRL
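Sodium acetate buffer (100 mM, pH 5.5) containing 5 mM DTT and 0.01% Triton X-100 hosted 1.5 nM cruzain and test compound for 15 min at room temperature. Cleavage of 2 uM Z-FR-AMC was then tracked by fluorescence.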
Giardia FBPA inh-1: inhibitors of Giardia lamblia fructose-1,6-bisphosphate aldolase; A8B2U2; purified Giardia FBPA; Potency, µM (titrated, usually from 59.6 µM), for the others: at the top dose activity, negative = inhibition, hits mostly inhibitors; hit rate 0.71% among 290,000; AID 2451; note: nearly all actives have a fitted effect of over 55% in size
Target sequence (A8B2U2 whole entry, looked up): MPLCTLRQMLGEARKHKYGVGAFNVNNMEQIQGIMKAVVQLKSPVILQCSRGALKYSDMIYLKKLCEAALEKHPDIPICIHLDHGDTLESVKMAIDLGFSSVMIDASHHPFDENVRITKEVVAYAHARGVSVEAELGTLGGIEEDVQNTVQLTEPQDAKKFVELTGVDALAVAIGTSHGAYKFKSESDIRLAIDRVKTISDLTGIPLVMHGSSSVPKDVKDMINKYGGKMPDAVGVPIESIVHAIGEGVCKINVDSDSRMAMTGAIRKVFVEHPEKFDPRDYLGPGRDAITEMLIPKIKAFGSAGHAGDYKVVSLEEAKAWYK
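Giardia FBPA (40 nM reagent) was preincubated 10 min at RT with compound (up to 57.5 uM final), then substrate plus GAPDH/TPI/NAD/arsenate coupling system with diaphorase/resazurin was added; resorufin fluorescence (525/598 nm) was read after 20 min.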
Cruzain inh noDet: inhibitors of Trypanosoma cruzi cruzain without detergent; AID 1476; Potency, µM, for the others: max response, negative = inhibition, actives largely listed as inhibitors; P25779; hit rate 2.3% among 200,000; purified cruzain, Z-FR-AMC fluorescence, no detergent;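 note: plate controls were enzyme without inhibitor for no effect and buffer without enzyme for full effect; nearly all actives have a fitted effect of over 40% in size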
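Detergent-free condition (0.00005% Triton X-100) in acetate buffer pH 5.5 with DTT. 1.5 nM enzyme and compound were pre-mixed 15 min, then 2 uM Z-FR-AMC substrate added; reaction progress from fluorescence change between first and third reads (60 s).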
Giardia growth: Giardia lamblia growth inhibition | AID 2785 | Giardia lamblia trophozoite growth inhibition | hit rate 5% among 1,500 | Potency, µM (series often up to 57.5 µM), for inactives: at the highest dose activity change, negative = inhibition, most hits filed as inhibitors | shares compounds with Giardia FBPA inh-1;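 note: trophozoites exposed to compound for 48 h at 37 °C; nearly all actives have a fitted effect of over 70% in size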
Mammal cell tox: toxic to mammalian cells in Giardia aldolase counter-screen | shares compounds with Giardia FBPA inh-1 | mammalian cell viability counter-screen, qHTS | Potency, µM (highest dose often 57.5 µM), without a hit: at the top dose viability change, negative = toxicity, hits mostly inhibitors | hit rate 4% among 1,500 | AID 2786;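 note: Chinese hamster ovary cells used as mammalian cytotoxicity surrogate; viability measured as cellular ATP by luminescence; compound exposure lasted 48 h before reading; nearly all actives have a fitted effect of over 60% in size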
Giardia FBPA inh-2: confirmation of Giardia fructose-bisphosphate aldolase inhibitors. AID 2787. hit rate 5% among 1,500. Potency, µM (series often up to 57.5 µM), for inactives: at the highest dose activity change, negative = inhibition, usual class: inhibitors. purified Giardia aldolase enzyme activity, qHTS. shares compounds with Giardia FBPA inh-1; note: nearly all actives have a fitted effect of over 45% in size
Rabbit FBPA inh: selectivity test for Giardia aldolase inhibitors: rabbit aldolase | shares compounds with Giardia FBPA inh-1 | Rabbit muscle FBPA enzyme inhibition, selectivity counter-screen | Potency, µM (highest dose often 57.5 µM), without a hit: at the top dose activity, negative = inhibition, most hits filed as inhibitors | hit rate 4% among 1,500; note: nearly all actives have a fitted effect of over 60% in size
GAPDH coupling: counter-screen for Giardia aldolase inhibitors: GAPDH coupling enzyme; shares compounds with Giardia FBPA inh-1; GAPDH coupling enzyme counterscreen, biochemical, qHTS; Potency, µM (top dose mostly 57.5 µM), without a hit: at the top dose activity change, negative = inhibition, hits mostly inhibitors; hit rate 6% among 1,500; note: nearly all actives have a fitted effect of over 55% in size
* marks the source's active call; other numbers are inactive results; ? = inconclusive; . = no result given; [ ] = remark or other dose. Calls come from the whole dose curve; as a rule, active = well fitted curve in the direction sought with a large enough effect; inconclusive = small, poorly fitted or top-dose-only effect, or another doubt; inactive = no such curve, though single readings can be large; an effect the other way counts as inactive or inconclusive. Unless noted, % is set by controls: 0 for no effect and ±100 for the full control effect; potency is the fitted concentration of half-maximal effect.

SMILES	Cruzain Triton	Giardia FBPA inh-1	Cruzain inh noDet	Giardia growth	Mammal cell tox	Giardia FBPA inh-2	Rabbit FBPA inh	GAPDH coupling
Cc1noc(C)c1-c1nccc(NCc2cccs2)n1	4.3%	-27.3%	-2.3%	.	.	.	.	.
O=C(O)c1cccc(C[C@H](Br)C(=O)O)c1	5.3%	.	10.8%	.	.	.	.	.
N#CCCn1c(SCC(=O)c2c[nH]c3ccccc23)nc2ccccc21	-6.0%	1.1%	?	.	.	.	.	.
COc1ccc(N=NC2C(=O)N(c3ccccc3)N=C2C)cc1 (stereo not drawn)	.	28.2µM*	.	7.0%	-8.9%	1.7%	-0.7%	-0.6%
O=C(Nc1ccc2nc(-c3ccccc3)[nH]c2c1)c1cccs1	-9.5%	-16.6%	-9.0%	.	.	.	.	.
N=c1oc2ccccc2cc1-c1nc(-c2ccccc2)cs1	-14.5%	3.4%	?	.	.	.	.	.
CCn1c(C(=O)Nc2ccc(C)cc2C)cc2sc(Cl)cc21	14.8%	.	15.6%	.	.	.	.	.
CN1CCN(c2ccc(NC(=O)CSc3ccccc3)cc2F)CC1	-1.2%	3.4%	-1.0%	.	.	.	.	.
COc1ccc(S(=O)(=O)NNC(N)=S)cc1	.	9.98µM*	.	-0.6%[38.3 µM]	10.7%	0.1%	4.0%	7.9%
COc1ccc(S(=O)(=O)N2CCC(N3CCN(Cc4ccccc4)C(=O)C3=O)CC2)cc1	3.3%	.	3.3%	.	.	.	.	.
O=C(N/N=C/c1ccccn1)c1cccc([N+](=O)[O-])c1	.	15.8µM*	.	-26.8%	?	15.1%	-2.9%	8.1%
C=CCc1cccc2ccc(=O)oc12	0.4%	12.3%	-2.7%	.	.	.	.	.
COc1cc(CN2CCCCC2)cc2cc(C(=O)O)c(=O)oc12	5.3%	.	7.1%	.	.	.	.	.
N#C/C(=C(\O)c1cc(Cl)sc1Cl)c1nc2ccccc2[nH]1	.	25.1µM*	.	11.4%	1.4%	-19.4%	3.4%	?
O=c1[nH]c(=S)[nH]c(O)c1C(c1ccccn1)c1c(O)[nH]c(=S)[nH]c1=O	.	15.8µM*	.	1.6%[10.4 µM]	12.7%	-2.3%	11.1%	-4.9%
COc1ccccc1NC(=O)CSc1nnc(NC(=O)Nc2ccc(C)cc2)s1	-0.6%	.	7.2%	.	.	.	.	.
CCc1ccc(N2C(=O)CSC23C(=O)N(Cc2cccc(F)c2)c2ccccc23)cc1 (stereo not drawn)	0.4%	.	-3.9%	.	.	.	.	.
CCOc1ccc(/C(CCC(=O)O)=N/NC(=S)NC(C)C)cc1	.	15.8µM*	.	-16.4%	17.5%	3.8%	14.8%	9.5%
Cc1ccc(C2=N/C(=C\N3CCCCC3)C(=O)O2)cc1	-8.7%	-3.4%	-9.3%	.	.	.	.	.
CCS(=O)(=O)c1ncc(Cl)c(C(=O)N(Cc2ccccc2)Cc2ccco2)n1	-5.0%	.	3.3%	.	.	.	.	.
CCC(=O)N(C1=C(NC)C(=O)c2ccccc2C1=O)C(C)C	.	-8.3%	.	.	.	.	.	.
CCOC(=O)OCC1OC(C#Cc2ccccc2)C=CC1OC(=O)OCC (stereo not drawn)	.	-2.5%[12.9 µM]	.	.	.	.	.	.
O=[N+]([O-])c1ccccc1S(=O)(=O)N1CCN(Cc2ccsc2)CC1	.	19.9µM*	.	-17.3%	-0.3%	-3.7%	-1.0%	3.1%
COC(=O)c1ccc(C(=O)O)nc1	.	19.9µM*	.	60.8%	10.7%	2.9%	12.2%	-3.4%
COCc1nnc(NC(=O)c2ccc(S(=O)(=O)N3CCOCC3)cc2)o1	.	22.4µM*	.	?	-3.2%	3.6%	18.0%	4.6%
SMILES	Cruzain Triton	Giardia FBPA inh-1	Cruzain inh noDet	Giardia growth	Mammal cell tox	Giardia FBPA inh-2	Rabbit FBPA inh	GAPDH coupling
Cc1ccc(O)c(NC(=O)c2cc([N+](=O)[O-])ccc2Cl)c1	.	-9.6%	.	.	.	.	.	.
CN(C)S(=O)(=O)c1ccc(NC(=S)NC(=O)c2ccc(Br)o2)cc1	.	15.8µM*	.	3.2%[10.4 µM]	-8.4%	1.4%	6.5%	15.1%
CSCCC(=O)Nc1nc(-c2ccccn2)cs1	.	15.8µM*	.	14.1µM*	-21.3%	-4.5%	-4.1%	-3.2%
Cc1ccc(/C=N/Nc2nncc(-c3ccccc3)n2)o1	.	-5.7%	.	.	.	.	.	.
Cc1ccc2c(c1)C(=O)CCN2	-1.3%	1.0%	2.2%	.	.	.	.	.
CC#CCN1c2ccccc2[C@]23C[C@@H](C(=O)OC)N(C(=O)COCc4ccccc4)C2=NC(C(=O)OC)=C(C(=O)OC)[C@H]13	.	-0.1%[12.9 µM]	.	.	.	.	.	.
Cc1ccc(-n2ncc(C(=O)NCCc3ccsc3)c2C2CCN(C(=O)OC(C)(C)C)CC2)c(C)c1	-8.6%	.	7.2%	.	.	.	.	.
c1cc2c3c(cccc3c1)NC1(CCC3(CC1)Nc1cccc4cccc(c14)N3)N2	.	-16.2%	.	.	.	.	.	.
FC(F)(F)c1nc(SCc2ccc(Cl)cc2)n[nH]1	4.4%	.	-7.5%	.	.	.	.	.
Cc1nc(C(F)(F)F)c(C(=O)N/N=C(\N)c2ccccn2)s1	.	4.46µM*	.	31.6µM*	39.8µM*	?	-21.0%	-25.7%
O=C(O)C1CC2(C1)CC(C(=O)O)C2 (stereo not drawn)	-0.3%	.	3.6%	.	.	.	.	.
Cc1cnn(C(=S)NCc2ccc(Cl)cc2)c1	-29.2%	9.2%	-27.8%	.	.	.	.	.
O=C(Nc1nnc(COc2ccc(Cl)cc2)s1)c1ccc([N+](=O)[O-])cc1	4.4%	3.2%	-9.3%	.	.	.	.	.
CCN(CC)CCCNC(=O)CCCn1ncn2c(cc3occc32)c1=O	-1.1%	.	-4.2%	.	.	.	.	.
Cc1cc2oc(=O)cc(-c3ccccc3)c2c(C)c1-c1sccc1C=O	0.6%	7.7%[89.2 µM]	?	.	.	.	.	.
